The target in experiment [1] is Serine/threonine-protein kinase PAK 4 (Homo sapiens) (UniProt O96013). The following applies: at 1 µM.
The target is the same in experiment [2]. To be noted: at 10 µM.
In experiment [3] the target is Serine/threonine-protein kinase PAK 5 (Homo sapiens) (UniProt Q9P286). The following applies: at 1 µM.
Experiment [4] has the same target. To be noted: at 10 µM.
Experiment [5] concerns the target Serine/threonine-protein kinase PAK 6 (Homo sapiens) (UniProt Q9NQU5). To be noted: at 1 µM.
For experiment [6] the target is unchanged. To be noted: at 10 µM.
For experiment [7], the target named is PAS domain-containing serine/threonine-protein kinase (Homo sapiens) (UniProt Q96RG2). The following applies: at 10 µM.
The target of experiment [8] is Activated CDC42 kinase 1 (Homo sapiens) (UniProt Q07912). The following applies: at 1 µM.
Experiment [9] shares this target. The following applies: at 10 µM.
In experiment [10] the target is ALK tyrosine kinase receptor (Homo sapiens) (UniProt Q9UM73). To be noted: at 1 µM.
ALK tyrosine kinase receptor (Homo sapiens), sequence (Q9UM73 19-1620 limits assumed): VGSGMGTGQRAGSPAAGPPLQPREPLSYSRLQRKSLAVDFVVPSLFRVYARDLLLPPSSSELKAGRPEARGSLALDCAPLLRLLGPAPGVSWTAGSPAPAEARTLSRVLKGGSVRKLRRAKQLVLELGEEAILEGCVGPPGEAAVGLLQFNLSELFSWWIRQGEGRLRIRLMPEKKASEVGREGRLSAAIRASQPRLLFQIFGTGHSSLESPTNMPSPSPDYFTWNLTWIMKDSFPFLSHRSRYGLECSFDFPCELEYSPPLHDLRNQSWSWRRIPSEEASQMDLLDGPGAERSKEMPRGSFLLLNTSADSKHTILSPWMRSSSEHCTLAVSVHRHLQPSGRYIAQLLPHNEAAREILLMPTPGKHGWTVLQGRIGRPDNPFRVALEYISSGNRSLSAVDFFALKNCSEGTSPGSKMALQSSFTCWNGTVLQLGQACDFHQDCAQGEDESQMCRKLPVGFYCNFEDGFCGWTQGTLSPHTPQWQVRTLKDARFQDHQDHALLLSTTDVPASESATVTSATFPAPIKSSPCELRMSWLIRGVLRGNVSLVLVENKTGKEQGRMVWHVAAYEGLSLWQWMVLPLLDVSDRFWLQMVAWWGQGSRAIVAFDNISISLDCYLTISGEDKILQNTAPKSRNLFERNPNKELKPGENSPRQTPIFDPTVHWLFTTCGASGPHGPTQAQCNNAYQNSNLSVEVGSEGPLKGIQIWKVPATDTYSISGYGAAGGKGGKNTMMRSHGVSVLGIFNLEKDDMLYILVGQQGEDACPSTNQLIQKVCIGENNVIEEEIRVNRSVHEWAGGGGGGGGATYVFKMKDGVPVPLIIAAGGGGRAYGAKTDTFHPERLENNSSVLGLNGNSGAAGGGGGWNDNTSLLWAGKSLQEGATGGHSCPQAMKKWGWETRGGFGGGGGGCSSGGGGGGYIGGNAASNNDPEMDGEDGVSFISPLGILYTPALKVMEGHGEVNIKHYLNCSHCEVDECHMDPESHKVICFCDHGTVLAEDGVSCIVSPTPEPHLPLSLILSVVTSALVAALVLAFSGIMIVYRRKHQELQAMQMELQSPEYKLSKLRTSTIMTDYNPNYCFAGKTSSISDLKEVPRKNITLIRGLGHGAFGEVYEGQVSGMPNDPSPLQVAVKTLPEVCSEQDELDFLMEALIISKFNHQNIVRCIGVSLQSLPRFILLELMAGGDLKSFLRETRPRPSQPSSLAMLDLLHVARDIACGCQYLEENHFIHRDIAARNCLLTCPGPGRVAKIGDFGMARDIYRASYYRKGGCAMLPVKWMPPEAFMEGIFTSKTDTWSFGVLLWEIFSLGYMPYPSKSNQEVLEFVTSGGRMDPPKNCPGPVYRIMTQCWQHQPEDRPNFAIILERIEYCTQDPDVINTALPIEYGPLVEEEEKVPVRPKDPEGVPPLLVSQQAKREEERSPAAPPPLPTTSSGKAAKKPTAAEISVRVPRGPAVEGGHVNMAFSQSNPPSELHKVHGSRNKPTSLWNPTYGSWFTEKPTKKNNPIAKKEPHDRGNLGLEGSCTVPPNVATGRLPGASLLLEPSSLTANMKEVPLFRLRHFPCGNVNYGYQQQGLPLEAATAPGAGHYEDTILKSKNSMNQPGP
Experiment [11] shares this target. The following applies: at 10 µM.
The target in experiment [12] is T1, Activin receptor type-1B (Homo sapiens) (UniProt P36896).
T1 sequence (whole entry): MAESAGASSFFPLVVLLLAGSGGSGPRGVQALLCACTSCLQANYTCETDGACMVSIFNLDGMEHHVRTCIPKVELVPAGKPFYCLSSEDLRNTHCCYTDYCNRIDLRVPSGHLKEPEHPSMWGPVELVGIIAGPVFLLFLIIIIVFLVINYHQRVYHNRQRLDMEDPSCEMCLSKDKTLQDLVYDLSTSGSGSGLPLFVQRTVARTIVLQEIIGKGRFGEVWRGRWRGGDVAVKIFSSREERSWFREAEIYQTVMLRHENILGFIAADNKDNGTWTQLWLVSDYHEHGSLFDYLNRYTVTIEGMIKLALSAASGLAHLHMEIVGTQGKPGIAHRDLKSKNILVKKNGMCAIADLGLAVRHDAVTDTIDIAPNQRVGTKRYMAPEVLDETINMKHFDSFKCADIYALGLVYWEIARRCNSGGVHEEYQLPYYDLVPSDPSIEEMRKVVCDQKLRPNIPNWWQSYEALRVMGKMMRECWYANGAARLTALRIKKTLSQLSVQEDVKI
The following applies: at 1 µM.

Experiment [13] concerns the target T1, Activin receptor type-1B (Homo sapiens). The following applies: at 10 µM.
Experiment [14] deals with T2, AMP-activated protein kinase (AMPK) alpha-1/beta-1/gamma-1 (Homo sapiens) (UniProt P54619+Q9Y478+Q13131). To be noted: at 1 µM.
T2 sequence (P54619 whole entry): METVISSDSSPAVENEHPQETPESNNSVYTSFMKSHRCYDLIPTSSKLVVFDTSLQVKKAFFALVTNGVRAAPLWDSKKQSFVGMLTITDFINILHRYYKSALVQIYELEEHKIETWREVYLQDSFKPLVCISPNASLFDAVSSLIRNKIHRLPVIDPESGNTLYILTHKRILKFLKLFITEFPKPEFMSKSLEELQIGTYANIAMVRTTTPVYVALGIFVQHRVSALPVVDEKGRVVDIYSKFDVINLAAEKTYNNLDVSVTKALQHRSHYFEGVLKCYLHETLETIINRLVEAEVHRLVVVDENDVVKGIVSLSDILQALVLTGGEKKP
T2 sequence (Q13131 whole entry partner): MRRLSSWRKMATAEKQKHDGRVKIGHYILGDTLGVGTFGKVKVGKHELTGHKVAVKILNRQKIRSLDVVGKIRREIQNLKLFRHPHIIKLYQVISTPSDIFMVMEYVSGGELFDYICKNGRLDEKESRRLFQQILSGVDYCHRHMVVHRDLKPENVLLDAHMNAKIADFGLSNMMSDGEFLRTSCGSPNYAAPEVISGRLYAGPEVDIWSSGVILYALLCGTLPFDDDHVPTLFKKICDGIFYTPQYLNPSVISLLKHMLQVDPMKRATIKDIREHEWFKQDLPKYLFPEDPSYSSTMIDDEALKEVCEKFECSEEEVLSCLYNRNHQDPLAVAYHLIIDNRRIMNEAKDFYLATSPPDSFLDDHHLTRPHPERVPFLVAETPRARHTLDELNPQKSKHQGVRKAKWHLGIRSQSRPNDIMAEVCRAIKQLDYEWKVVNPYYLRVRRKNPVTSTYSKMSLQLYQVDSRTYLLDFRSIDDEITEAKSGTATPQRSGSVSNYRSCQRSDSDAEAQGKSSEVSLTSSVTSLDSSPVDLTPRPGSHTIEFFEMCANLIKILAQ
T2 sequence (Q9Y478 2-270 partner limits assumed): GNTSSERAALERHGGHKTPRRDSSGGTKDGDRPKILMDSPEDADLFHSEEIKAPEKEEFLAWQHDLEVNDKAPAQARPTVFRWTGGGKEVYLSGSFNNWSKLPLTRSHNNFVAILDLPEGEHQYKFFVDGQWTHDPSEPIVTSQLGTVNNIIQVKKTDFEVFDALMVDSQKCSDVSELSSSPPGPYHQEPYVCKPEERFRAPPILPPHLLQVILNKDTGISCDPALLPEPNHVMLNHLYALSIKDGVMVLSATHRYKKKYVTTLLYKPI
Experiment [15] has as its target T2, AMP-activated protein kinase (AMPK) alpha-1/beta-1/gamma-1 (Homo sapiens). The following applies: at 10 µM.
Experiment [16] has as its target T3, AMP-activated protein kinase, AMPK (Homo sapiens) (UniProt P54646+O43741+P54619+Q9UGJ0+Q9Y478+Q13131+Q9UGI9). The following applies: at 1 µM.
Experiment [17] has as its target T3, AMP-activated protein kinase, AMPK (Homo sapiens). To be noted: at 10 µM.
In experiment [18] the target is T4, NUAK family SNF1-like kinase 1 (Homo sapiens) (UniProt O60285).
T4 sequence (whole entry): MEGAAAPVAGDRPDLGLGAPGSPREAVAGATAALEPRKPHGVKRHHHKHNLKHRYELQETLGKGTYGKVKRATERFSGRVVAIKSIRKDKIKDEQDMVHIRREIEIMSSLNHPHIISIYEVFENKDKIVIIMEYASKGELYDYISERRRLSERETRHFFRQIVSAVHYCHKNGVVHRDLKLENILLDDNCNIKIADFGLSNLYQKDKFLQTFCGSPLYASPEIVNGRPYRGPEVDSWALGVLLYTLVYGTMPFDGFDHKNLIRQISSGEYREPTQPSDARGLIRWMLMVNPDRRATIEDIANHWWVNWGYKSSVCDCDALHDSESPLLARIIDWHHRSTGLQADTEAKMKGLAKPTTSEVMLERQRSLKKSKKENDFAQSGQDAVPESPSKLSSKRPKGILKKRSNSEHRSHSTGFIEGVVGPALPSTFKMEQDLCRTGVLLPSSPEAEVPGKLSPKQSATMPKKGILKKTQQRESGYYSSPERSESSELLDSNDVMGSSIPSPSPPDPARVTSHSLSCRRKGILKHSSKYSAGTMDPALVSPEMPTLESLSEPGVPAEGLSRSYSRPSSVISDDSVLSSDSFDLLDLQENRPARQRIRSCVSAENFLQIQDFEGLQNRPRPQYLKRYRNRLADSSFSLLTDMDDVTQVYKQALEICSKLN
The following applies: at 1 µM.

Experiment [19] addresses T4, NUAK family SNF1-like kinase 1 (Homo sapiens). To be noted: at 10 µM.
For experiment [20], the target named is T5, Mitogen-activated protein kinase kinase kinase 5 (Homo sapiens) (UniProt Q99683).
T5 sequence (whole entry): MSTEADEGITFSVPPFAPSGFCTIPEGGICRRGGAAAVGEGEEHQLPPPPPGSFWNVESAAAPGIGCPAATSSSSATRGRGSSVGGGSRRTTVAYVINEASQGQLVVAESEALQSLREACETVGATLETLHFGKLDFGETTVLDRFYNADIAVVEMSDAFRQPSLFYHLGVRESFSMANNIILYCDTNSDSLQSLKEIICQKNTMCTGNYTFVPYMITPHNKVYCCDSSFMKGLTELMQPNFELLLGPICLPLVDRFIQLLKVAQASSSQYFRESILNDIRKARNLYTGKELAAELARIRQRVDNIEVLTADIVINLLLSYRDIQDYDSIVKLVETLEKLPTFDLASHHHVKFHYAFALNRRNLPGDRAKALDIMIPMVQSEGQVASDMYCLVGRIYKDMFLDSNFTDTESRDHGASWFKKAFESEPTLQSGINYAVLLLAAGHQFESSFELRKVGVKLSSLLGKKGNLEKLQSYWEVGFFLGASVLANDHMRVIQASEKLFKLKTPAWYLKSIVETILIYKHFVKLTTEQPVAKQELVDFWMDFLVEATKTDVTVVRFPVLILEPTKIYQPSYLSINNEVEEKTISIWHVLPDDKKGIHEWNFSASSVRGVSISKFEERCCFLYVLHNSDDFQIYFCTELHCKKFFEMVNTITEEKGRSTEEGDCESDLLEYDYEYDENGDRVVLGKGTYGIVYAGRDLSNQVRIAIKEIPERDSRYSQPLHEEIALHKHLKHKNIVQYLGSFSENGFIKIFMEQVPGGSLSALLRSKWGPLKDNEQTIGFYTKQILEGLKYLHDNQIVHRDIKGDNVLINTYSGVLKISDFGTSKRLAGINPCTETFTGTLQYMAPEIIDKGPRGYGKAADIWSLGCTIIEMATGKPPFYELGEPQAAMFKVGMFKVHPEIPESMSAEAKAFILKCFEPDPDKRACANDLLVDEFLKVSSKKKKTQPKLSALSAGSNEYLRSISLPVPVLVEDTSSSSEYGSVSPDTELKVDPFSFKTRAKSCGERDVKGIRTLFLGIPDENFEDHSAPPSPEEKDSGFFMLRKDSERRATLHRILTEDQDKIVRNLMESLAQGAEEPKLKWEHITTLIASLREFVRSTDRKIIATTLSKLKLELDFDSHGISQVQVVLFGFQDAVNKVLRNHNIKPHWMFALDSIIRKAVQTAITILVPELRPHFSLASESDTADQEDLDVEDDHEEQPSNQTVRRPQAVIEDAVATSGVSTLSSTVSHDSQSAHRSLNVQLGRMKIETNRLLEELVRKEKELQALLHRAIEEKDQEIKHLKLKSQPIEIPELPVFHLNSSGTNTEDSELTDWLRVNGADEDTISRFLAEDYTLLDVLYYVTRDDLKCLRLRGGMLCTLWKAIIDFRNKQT
To be noted: at 1 µM.

The values below come from ChEMBL document CHEMBL2218924, “A broad activity screen in support of a chemogenomic map for kinase signalling research and drug discovery” (Biochem J, 2013).

SMILES strings stand for the structures.

Serine/threonine-protein kinase PAK 4 (Homo sapiens), sequence (O96013 whole entry, looked up): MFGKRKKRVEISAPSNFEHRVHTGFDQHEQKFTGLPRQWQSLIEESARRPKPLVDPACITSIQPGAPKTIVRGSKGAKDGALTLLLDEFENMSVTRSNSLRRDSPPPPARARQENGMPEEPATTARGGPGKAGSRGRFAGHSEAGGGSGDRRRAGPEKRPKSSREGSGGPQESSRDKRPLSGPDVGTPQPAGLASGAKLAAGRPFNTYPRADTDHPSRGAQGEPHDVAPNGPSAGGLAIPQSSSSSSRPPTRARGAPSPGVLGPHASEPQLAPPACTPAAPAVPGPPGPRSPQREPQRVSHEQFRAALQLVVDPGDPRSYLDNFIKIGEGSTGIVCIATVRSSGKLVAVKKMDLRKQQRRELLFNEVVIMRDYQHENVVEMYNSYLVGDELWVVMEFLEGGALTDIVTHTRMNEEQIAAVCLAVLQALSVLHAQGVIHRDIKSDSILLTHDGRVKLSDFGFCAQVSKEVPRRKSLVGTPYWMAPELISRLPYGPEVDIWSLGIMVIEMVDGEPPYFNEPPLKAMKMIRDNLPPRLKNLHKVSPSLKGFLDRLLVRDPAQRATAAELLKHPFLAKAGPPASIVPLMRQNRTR
Serine/threonine-protein kinase PAK 5 (Homo sapiens), sequence (Q9P286 whole entry, looked up): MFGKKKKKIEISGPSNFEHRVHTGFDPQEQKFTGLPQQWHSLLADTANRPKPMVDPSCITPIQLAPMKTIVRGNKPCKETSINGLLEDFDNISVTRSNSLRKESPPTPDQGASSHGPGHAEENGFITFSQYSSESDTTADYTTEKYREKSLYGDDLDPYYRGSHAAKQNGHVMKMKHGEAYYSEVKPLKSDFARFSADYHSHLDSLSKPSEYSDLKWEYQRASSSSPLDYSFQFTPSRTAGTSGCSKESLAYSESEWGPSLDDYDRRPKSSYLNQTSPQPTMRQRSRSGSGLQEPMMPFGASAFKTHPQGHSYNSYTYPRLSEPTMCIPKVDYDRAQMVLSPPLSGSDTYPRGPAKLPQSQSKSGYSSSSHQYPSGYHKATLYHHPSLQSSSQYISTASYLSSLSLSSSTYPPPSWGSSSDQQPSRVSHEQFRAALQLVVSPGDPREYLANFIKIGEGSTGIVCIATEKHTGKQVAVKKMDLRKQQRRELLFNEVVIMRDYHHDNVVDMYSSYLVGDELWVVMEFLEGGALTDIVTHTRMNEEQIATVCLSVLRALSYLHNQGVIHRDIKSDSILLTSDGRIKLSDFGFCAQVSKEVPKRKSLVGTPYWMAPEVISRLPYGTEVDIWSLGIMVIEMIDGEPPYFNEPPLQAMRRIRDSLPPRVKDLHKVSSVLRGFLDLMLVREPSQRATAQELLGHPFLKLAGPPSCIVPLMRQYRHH
Serine/threonine-protein kinase PAK 6 (Homo sapiens), sequence (Q9NQU5 whole entry, looked up): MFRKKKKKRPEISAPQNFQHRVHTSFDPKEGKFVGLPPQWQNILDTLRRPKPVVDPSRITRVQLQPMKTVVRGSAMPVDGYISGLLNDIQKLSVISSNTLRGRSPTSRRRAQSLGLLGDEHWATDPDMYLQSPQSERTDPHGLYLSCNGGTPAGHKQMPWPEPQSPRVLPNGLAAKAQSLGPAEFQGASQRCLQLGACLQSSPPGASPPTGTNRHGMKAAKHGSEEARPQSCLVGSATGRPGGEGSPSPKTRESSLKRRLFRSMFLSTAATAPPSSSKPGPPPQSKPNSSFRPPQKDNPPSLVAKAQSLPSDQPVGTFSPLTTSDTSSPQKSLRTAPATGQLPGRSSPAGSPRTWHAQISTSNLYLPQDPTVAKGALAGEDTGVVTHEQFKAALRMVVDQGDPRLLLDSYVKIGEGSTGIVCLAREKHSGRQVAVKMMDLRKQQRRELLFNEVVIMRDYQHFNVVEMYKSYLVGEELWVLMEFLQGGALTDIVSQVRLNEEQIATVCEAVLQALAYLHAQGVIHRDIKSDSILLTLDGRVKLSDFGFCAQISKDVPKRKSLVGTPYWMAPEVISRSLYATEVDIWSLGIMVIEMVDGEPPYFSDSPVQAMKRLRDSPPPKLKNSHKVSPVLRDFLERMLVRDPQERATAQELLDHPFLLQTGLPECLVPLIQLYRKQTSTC

Consider `Oc1ccc(Nc2nc(-c3ccc(Cl)cc3)cs2)cc1`, for which the residual activity in [1] came out at 103%; in experiment [2] it was 98%; in experiment [3], 106%; in experiment [4] it was 104%; in experiment [5], 109%; in experiment [6], 103%. The residual activity is 126% in experiment [7]; 89% in experiment [8]; 80% in [9]; 82% in [10]; 62% in experiment [11]; 104% in [12]. In addition, the residual activity in experiment [13] amounted to 110%; in experiment [14], 105%; in experiment [15], 90%; in experiment [16], 119%; in experiment [17] it was 100%; in [18], 107%. The residual activity came to 84% in experiment [19] and 96% in experiment [20].
For the molecule `N#CCCc1ccc2c(c1)-c1[nH]c3ccc([N+](=O)[O-])cc3c1CC(=O)N2`, the residual activity was 13% in [1]; 4% in experiment [2]; 16% in experiment [3]; 7% in experiment [4]; 55% in [5]; 16% in experiment [6]. In addition, the residual activity in experiment [7] was 52%; in [8], 32%; in [9], 13%; in experiment [10], 73%; in [11], 45%; in [12] it was 67%. The residual activity in experiment [13] came to 23%; in [14] it was 57%; in experiment [15], 29%; in [16], 27%; in experiment [17], 17%; in [18], 10%. Further, in [19], the residual activity is 8%.
In the case of `CCOc1cc2ncnc(Nc3cccc(Br)c3)c2cc1OCC`, the residual activity in experiment [1] was 100%; in [2] it was 79%; in [3], 111%; in experiment [4], 82%; in experiment [5], 100%; in experiment [6], 96%. Besides, the residual activity in [7] is 56%; in experiment [8] it was 28%; in experiment [9], 5%; in experiment [10] it was 75%; in experiment [11] it was 39%; in experiment [12], 125%. The residual activity in experiment [13] amounted to 91%; in experiment [14] it was 84%; in [15] it was 57%; in experiment [16], 79%; in experiment [17], 57%; in experiment [18] it was 87%. Besides, the residual activity was determined as 57% in experiment [19] and 115% in experiment [20].
Turning to `CNc1cc2c(Nc3cccc(Br)c3)ncnc2cn1`, the residual activity in experiment [1] was determined as 88%; in experiment [2] it was 65%; in experiment [3], 97%; in experiment [4], 104%; in experiment [5] it was 101%; in experiment [6], 89%. Further, the residual activity was 57% in [7]; 46% in experiment [8]; 11% in experiment [9]; 78% in experiment [10]; 72% in experiment [11]; 121% in [12]. Also, the residual activity in experiment [13] was 116%; in experiment [14] it was 100%; in experiment [15], 80%; in experiment [16] it was 91%; in experiment [17], 86%; in experiment [18] it was 100%. In addition, the residual activity in experiment [19] turned out to be 80%; in experiment [20], 103%.
`Cn1cnc2cc3c(Nc4cccc(Br)c4)ncnc3cc21`: the residual activity in experiment [1] was 100%; in experiment [2], 89%; in experiment [3] it was 98%; in experiment [4], 90%; in experiment [5], 90%; in [6], 106%. Moreover, the residual activity in experiment [7] turned out to be 77%; in experiment [8], 66%; in experiment [9] it was 16%; in experiment [10], 85%; in experiment [11], 59%; in experiment [12], 123%. Also, the residual activity in [13] was 82%; in experiment [14], 90%; in experiment [15], 69%; in [16], 102%; in experiment [17], 65%; in experiment [18] it was 99%. The residual activity in experiment [19] was found to be 80%; in [20], 113%.
On to `Ic1cccc(CSc2nnc(-c3ccncc3)o2)c1`, for which the residual activity in [1] amounted to 91%; in [2], 84%; in experiment [3], 91%; in experiment [4] it was 72%; in experiment [5], 89%; in experiment [6] it was 73%. For the same molecule, the residual activity was 106% in [7]; 75% in [8]; 60% in experiment [9]; 73% in experiment [10]; 68% in experiment [11]; 98% in experiment [12]. Further, the residual activity was 105% in experiment [13]; 35% in experiment [14]; 25% in [15]; 45% in [16]; 32% in experiment [17]; 105% in experiment [18]. For the same molecule, the residual activity in [19] was found to be 60%; in [20], 80%.
Consider `CCN(CC)CCCCN1c2ccccc2Oc2ccc(Cl)cc21`, for which the residual activity stood at 107% in experiment [1]; 97% in experiment [2]; 100% in [3]; 90% in [4]; 104% in experiment [5]; 109% in experiment [6]. Also, the residual activity in [7] came out at 13%; in [8], 113%; in experiment [9] it was 81%; in experiment [10] it was 92%; in [11] it was 132%; in experiment [12], 136%. Moreover, the residual activity in experiment [13] was 100%; in experiment [14], 116%; in experiment [15], 100%; in [16] it was 131%; in experiment [17], 112%; in [18], 115%. Also, the values for the residual activity in [19] and in experiment [20] were 87% and 96%, respectively.
